Laboratory results: the supplement of paper PMC10849652
Targets with a hit are over-represented here; the source holds about 7,900 in all. About 0.6% of all pairs of compound and target were hits.

Assays:
Experiment in all cases: log2 fold change, soluble protein after heating vs DMSO (PISA); higher = thermal stabilisation; K562 cells, 10 uM, 30 min; active = over 0.2 and 3.5 SD of the protein, either way, in both replicates (recomputed)
[1] = compound: NC(=O)Nc1cc(-c2cccc(F)c2)sc1C(=O)N[C@H]1CCCNC1
Outline: (§1)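 Quantification of soluble protein used TMTpro 16plex LC-MS/MS, with channel sums equalised. Samples were the supernatant after 21,000xg for 90 min of pooled aliquots from K562 cells (2×10^6 cells/mL) treated with 10 μM compound for 30 min, heated for 3 min over 48°C-58°C, and extracted in PBS with 0.5% NP-40 at 4°C. Values, from duplicates, describe thermal stability against control samples on a log2 fold-change scale.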

[2] = compound: NC(=O)c1cnc(N[C@@H]2CCCC[C@@H]2N)nc1Nc1cccc(-n2nccn2)c1
Outline: as §1

[3] = compound: NC1(c2ccc(-c3nc4ccn5c(=O)[nH]nc5c4cc3-c3ccccc3)cc2)CCC1
Outline: as §1

[4] = compound: NCC(=O)Nc1ccc(-n2nc(C(F)(F)F)cc2-c2ccc3c(ccc4ccccc43)c2)cc1
Outline: as §1

entinostat = compound: Nc1ccccc1NC(=O)c1ccc(CNC(=O)OCc2cccnc2)cc1 [entinostat]
Outline: as §1

vorinostat = compound: O=C(CCCCCCC(=O)Nc1ccccc1)NO [vorinostat]
Outline: as §1

citarinostat = compound: O=C(CCCCCCNC(=O)c1cnc(N(c2ccccc2)c2ccccc2Cl)nc1)NO [citarinostat]
Outline: as §1

silmitasertib = compound: O=C(O)c1ccc2c(c1)nc(Nc1cccc(Cl)c1)c1ccncc12 [silmitasertib]
Outline: as §1

[5] = compound: O=C1NC(=O)C(c2cnc3ccccn23)=C1c1cn2c3c(cc(F)cc13)CN(C(=O)N1CCCCC1)CC2
Outline: as §1

[6] = compound: c1cc(OCCN2CCCCC2)cc(-c2n[nH]c3ccc(-c4nnc[nH]4)cc23)c1
Outline: as §1

entospletinib = compound: c1cn2cc(-c3ccc4cn[nH]c4c3)nc(Nc3ccc(N4CCOCC4)cc3)c2n1 [entospletinib]
Outline: as §1

Measured: log2 fold change

B4GALNT1 (UniProt Q00973)
Sequence of UniProt Q00973 (Q00973 whole entry, looked up): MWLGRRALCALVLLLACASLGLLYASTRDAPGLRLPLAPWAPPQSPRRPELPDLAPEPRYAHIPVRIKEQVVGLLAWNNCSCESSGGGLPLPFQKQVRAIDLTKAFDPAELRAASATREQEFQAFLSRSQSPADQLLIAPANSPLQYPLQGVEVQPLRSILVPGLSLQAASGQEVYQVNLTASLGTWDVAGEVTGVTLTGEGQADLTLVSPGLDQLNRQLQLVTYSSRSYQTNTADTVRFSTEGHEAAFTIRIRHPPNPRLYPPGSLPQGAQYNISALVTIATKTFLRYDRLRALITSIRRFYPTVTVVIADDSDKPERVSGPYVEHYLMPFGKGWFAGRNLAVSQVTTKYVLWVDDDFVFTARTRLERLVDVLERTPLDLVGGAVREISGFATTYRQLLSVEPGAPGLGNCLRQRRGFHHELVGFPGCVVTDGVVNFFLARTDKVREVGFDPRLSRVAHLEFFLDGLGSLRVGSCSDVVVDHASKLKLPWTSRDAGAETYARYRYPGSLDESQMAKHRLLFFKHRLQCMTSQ
active: citarinostat 0.538
inactive: [1] -0.001 | [2] -0.062 | [3] -0.093 | [4] 0.092 | entinostat 0.02 | vorinostat 0.003 | silmitasertib 0.062 | [5] -0.095 | [6] 0.064 | entospletinib 0.074

AGPAT3 isoform 3 (UniProt Q9NRZ7)
inactive: [1] 0.008 | [2] -0.044 | [3] -0.141 | [4] -0.041 | entinostat 0.004 | vorinostat 0.004 | citarinostat 0.029 | silmitasertib 0.008 | [5] -0.079 | [6] -0.044 | entospletinib -0.017

AP2S1 (UniProt P53680)
inactive: [2] 0.102 | [3] -0.009 | [4] -0.039 | entinostat -0.066 | vorinostat 0.108 | citarinostat -0.077 | silmitasertib 0.011 | [6] -0.217 | entospletinib 0.028
active: [1] -0.386 | [5] -0.314

ADD3 isoform 2 (UniProt Q9UEY8)
Sequence of UniProt Q9UEY8 (Q9UEY8 whole entry, looked up): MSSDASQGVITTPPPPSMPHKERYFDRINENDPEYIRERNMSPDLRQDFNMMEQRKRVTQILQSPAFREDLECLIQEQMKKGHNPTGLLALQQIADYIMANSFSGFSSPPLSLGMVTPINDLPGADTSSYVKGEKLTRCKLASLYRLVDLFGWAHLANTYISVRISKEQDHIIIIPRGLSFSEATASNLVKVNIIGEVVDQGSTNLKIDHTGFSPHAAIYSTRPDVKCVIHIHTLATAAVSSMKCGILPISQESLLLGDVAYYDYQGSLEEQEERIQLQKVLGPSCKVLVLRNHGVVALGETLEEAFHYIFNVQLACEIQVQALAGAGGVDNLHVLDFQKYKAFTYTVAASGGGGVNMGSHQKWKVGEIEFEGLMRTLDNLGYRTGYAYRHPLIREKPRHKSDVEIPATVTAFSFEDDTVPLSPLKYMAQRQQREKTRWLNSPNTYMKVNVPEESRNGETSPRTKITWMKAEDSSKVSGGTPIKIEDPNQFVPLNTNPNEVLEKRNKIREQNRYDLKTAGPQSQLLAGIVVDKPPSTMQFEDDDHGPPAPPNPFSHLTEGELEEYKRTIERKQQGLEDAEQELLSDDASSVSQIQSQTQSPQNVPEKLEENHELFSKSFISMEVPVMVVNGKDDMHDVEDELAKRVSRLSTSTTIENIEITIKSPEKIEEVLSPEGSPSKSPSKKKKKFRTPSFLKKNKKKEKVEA
inactive: [1] 0.03 | [2] 0.059 | [3] -0.009 | [4] -0.002 | entinostat -0.018 | vorinostat -0.119 | citarinostat 0.08 | silmitasertib -0.002 | [5] 0.019 | [6] -0.02 | entospletinib -0.066

AARSD1 isoform 3 (UniProt Q9BTE6)
active: [3] -0.214
inactive: [1] -0.051 | [2] -0.008 | [4] -0.04 | entinostat 0.054 | vorinostat -0.113 | citarinostat 0.033 | silmitasertib 0.046 | [5] 0.008 | [6] 0.011 | entospletinib -0.066

BUB1B isoform 3 (UniProt O60566)
Sequence of UniProt O60566 (O60566 whole entry, looked up): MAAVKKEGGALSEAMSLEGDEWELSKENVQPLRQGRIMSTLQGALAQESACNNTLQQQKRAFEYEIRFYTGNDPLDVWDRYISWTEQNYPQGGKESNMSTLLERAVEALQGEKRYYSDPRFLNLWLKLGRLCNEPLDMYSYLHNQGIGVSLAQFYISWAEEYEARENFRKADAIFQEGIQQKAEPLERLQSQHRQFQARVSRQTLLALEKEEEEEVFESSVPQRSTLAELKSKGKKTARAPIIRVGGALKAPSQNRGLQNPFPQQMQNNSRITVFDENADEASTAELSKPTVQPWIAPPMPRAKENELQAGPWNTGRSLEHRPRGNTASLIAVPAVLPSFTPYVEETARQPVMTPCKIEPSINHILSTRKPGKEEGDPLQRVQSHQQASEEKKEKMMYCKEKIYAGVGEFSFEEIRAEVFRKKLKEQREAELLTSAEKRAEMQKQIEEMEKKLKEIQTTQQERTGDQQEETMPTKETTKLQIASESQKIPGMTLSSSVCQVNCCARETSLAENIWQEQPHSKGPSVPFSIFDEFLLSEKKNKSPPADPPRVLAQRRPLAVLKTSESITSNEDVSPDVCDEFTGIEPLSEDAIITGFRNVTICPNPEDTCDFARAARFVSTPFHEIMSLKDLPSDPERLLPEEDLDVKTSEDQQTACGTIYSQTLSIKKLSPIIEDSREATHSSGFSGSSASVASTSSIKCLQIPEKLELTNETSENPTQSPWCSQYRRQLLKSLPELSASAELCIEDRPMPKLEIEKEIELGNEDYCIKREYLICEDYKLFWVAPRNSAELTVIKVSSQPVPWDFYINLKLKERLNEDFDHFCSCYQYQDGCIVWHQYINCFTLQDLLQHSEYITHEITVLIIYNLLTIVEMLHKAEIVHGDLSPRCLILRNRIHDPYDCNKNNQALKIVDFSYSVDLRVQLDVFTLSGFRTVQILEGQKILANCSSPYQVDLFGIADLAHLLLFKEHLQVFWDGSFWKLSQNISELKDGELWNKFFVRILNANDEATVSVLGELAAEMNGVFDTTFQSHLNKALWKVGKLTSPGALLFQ
inactive: [1] 0 | [2] -0.135 | [3] -0.113 | [4] -0.039 | entinostat 0.068 | vorinostat 0.124 | citarinostat 0.02 | silmitasertib 0.111 | [5] 0.026 | [6] 0 | entospletinib -0.016

ARAF (UniProt P10398)
Sequence of UniProt P10398 (P10398 whole entry, looked up): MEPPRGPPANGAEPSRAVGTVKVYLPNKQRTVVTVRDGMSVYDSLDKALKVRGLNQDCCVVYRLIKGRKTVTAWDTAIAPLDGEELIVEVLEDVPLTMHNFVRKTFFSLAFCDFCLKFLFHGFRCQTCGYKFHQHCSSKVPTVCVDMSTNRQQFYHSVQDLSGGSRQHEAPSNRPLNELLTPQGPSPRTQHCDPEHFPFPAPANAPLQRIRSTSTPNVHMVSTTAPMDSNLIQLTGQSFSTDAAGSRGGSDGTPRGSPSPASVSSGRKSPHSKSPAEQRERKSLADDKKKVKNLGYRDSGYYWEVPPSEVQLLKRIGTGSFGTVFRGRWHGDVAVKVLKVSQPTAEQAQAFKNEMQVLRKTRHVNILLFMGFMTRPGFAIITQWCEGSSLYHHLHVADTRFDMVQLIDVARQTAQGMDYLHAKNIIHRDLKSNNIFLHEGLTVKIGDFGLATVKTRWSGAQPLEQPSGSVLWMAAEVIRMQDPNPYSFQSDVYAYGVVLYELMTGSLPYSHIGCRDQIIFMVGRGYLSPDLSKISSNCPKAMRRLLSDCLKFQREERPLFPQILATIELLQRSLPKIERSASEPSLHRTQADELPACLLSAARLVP
inactive: [1] -0.059 | [2] 0.196 | [3] -0.119 | [4] 0.011 | entinostat 0.062 | vorinostat 0.055 | citarinostat 0.098 | silmitasertib 0.048 | [5] 0.017 | [6] -0.096 | entospletinib -0.003

ANP32E (UniProt Q9BTT0)
Sequence of UniProt Q9BTT0 (Q9BTT0 whole entry, looked up): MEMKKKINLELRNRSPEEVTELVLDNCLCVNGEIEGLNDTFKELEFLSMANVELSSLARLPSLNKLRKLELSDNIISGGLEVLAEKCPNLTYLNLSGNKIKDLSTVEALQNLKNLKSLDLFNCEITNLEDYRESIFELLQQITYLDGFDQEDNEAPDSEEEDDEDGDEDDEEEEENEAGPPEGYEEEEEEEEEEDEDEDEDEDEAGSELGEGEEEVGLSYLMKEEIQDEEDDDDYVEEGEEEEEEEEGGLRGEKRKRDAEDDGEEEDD
inactive: [1] 0.029 | [2] -0.043 | [3] 0.014 | [4] 0.063 | entinostat 0.016 | vorinostat 0.01 | citarinostat 0.116 | silmitasertib 0.083 | [5] -0.233 | [6] -0.036 | entospletinib 0

AGPAT5 (UniProt Q9NUQ2)
Sequence of UniProt Q9NUQ2 (Q9NUQ2 whole entry, looked up): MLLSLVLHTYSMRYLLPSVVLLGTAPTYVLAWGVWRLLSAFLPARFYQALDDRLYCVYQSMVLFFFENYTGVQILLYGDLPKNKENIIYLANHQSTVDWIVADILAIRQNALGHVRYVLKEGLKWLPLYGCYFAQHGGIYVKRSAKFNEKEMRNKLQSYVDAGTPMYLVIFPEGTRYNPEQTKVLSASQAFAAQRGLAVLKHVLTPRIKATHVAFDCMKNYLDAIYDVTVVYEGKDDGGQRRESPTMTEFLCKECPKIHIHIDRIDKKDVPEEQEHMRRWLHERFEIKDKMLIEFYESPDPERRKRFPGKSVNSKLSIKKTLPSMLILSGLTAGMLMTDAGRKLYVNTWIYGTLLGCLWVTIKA
inactive: [1] -0.044 | [2] 0.016 | [3] -0.029 | [4] -0.047 | entinostat -0.027 | vorinostat -0.002 | citarinostat 0.045 | silmitasertib -0.001 | [5] -0.076 | [6] -0.027 | entospletinib 0.114

ATP6V0A1 isoform 3 (UniProt Q93050)
Sequence of UniProt Q93050 (Q93050 whole entry, looked up): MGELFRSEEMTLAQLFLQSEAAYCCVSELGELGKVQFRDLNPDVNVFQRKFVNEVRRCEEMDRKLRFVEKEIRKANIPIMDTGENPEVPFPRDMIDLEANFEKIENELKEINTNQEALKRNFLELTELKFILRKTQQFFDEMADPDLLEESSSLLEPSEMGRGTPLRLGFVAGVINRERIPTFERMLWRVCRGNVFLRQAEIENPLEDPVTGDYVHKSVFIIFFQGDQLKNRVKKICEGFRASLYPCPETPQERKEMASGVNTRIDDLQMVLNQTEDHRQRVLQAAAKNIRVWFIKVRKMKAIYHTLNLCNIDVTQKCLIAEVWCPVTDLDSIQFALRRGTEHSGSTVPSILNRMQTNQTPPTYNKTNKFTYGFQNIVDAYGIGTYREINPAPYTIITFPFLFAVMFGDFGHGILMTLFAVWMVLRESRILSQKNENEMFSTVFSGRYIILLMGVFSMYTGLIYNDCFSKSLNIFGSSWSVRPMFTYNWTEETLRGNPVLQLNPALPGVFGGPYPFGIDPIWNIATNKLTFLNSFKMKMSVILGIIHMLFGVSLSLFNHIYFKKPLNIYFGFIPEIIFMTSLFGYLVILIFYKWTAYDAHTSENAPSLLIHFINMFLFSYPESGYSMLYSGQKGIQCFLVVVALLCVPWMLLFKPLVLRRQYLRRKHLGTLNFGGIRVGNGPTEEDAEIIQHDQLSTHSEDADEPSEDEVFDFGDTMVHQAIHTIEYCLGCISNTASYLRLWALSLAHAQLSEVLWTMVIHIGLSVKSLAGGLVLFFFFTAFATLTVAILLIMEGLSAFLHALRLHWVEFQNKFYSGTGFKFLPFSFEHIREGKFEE
inactive: [1] -0.051 | [2] -0.207 | [3] -0.184 | [4] 0.008 | entinostat 0.083 | vorinostat 0.062 | citarinostat 0.109 | silmitasertib 0.102 | [5] 0.019 | [6] -0.112 | entospletinib 0.079

AGO1 (UniProt Q9UL18)
inactive: [1] 0.108 | [2] 0.011 | [3] 0.049 | [4] 0.073 | entinostat -0.012 | vorinostat -0.05 | silmitasertib 0.12 | [5] -0.067 | [6] -0.413 | entospletinib -0.2
active: citarinostat 0.439

ARFGAP1 (UniProt Q8N6T3)
inactive: [1] -0.036 | [2] -0.033 | [3] -0.073 | [4] -0.052 | entinostat 0.041 | vorinostat 0.006 | citarinostat 0.056 | silmitasertib 0.063 | [5] -0.092 | [6] 0.035 | entospletinib -0.032

APLP2 (UniProt Q06481)
inactive: [1] -0.13 | [2] -0.021 | [3] 0.036 | [4] 0.054 | entinostat -0.063 | vorinostat -0.035 | citarinostat 0.02 | silmitasertib 0 | [5] 0.074 | [6] 0.046 | entospletinib -0.009

B4GALT1 (UniProt P15291)
inactive: [1] 0.053 | [2] 0.114 | [3] -0.279 | [4] 0.199 | entinostat -0.01 | vorinostat -0.01 | citarinostat 0 | silmitasertib 0 | [5] -0.039 | [6] -0.027 | entospletinib 0.039

ALKBH4 (UniProt Q9NXW9)
inactive: [1] -0.009 | [2] -0.051 | [4] 0.097 | entinostat -0.058 | vorinostat -0.031 | citarinostat 0.079 | silmitasertib 0.165 | [5] 0 | [6] -0.014 | entospletinib -0.029
active: [3] -0.427

BCCIP (UniProt Q9P287)
inactive: [1] 0.023 | [2] -0.008 | [3] -0.006 | [4] -0.04 | entinostat -0.052 | vorinostat 0.045 | citarinostat 0.022 | silmitasertib 0.049 | [5] -0.012 | [6] -0.079 | entospletinib -0.036

ALDH18A1 (UniProt P54886)
inactive: [1] 0.033 | [2] -0.03 | [3] -0.34 | [4] -0.219 | entinostat 0.249 | vorinostat 0.194 | citarinostat 0.031 | silmitasertib 0.018 | [5] -0.329 | [6] -0.372 | entospletinib -0.246

AGPAT1 (UniProt Q99943)
Sequence of UniProt Q99943 (Q99943 whole entry, looked up): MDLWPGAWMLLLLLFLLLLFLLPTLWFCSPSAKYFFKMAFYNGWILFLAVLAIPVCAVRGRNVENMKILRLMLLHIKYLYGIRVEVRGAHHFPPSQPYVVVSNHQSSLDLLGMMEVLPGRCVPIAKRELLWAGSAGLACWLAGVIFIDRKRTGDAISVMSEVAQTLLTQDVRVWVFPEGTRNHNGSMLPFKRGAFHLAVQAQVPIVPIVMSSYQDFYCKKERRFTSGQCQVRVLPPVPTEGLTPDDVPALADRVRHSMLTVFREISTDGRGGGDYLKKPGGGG
inactive: [1] 0.013 | [2] -0.022 | [3] 0.018 | [4] -0.012 | entinostat -0.033 | vorinostat -0.03 | citarinostat 0.088 | silmitasertib -0.007 | [5] -0.067 | [6] -0.002 | entospletinib -0.037

AURKA (UniProt O14965)
inactive: [1] 0.077 | [2] -0.02 | [3] 0.059 | [4] -0.033 | entinostat -0.072 | vorinostat -0.06 | citarinostat -0.036 | silmitasertib 0.015 | [5] 0.105 | [6] -0.328 | entospletinib 0.282

AHCYL1 (UniProt O43865)
inactive: [1] 0.183 | [2] 0.106 | [3] 0.003 | [4] 0.046 | entinostat -0.109 | vorinostat 0.116 | citarinostat -0.017 | silmitasertib 0.188 | [5] -0.002 | [6] 0.253 | entospletinib 0.072

ANXA5 (UniProt P08758)
inactive: [1] -0.021 | [2] -0.044 | [3] -0.139 | [4] -0.031 | entinostat 0.055 | vorinostat 0.027 | citarinostat 0.115 | silmitasertib 0 | [5] -0.045 | [6] -0.008 | entospletinib 0.016

ATP23 (UniProt Q9Y6H3)
inactive: [1] 0.014 | [2] 0.06 | [3] 0.002 | [4] -0.057 | entinostat -0.012 | vorinostat 0.044 | citarinostat -0.012 | silmitasertib -0.027 | [5] 0.02 | [6] -0.045 | entospletinib 0.077

BAP1 (UniProt Q92560)
inactive: [1] -0.073 | [2] 0.085 | [3] 0.073 | [4] 0.012 | entinostat -0.054 | vorinostat 0.13 | citarinostat 0.058 | silmitasertib 0.04 | [5] 0.076 | [6] -0.142 | entospletinib -0.062

ADPRHL2 (UniProt Q9NX46)
inactive: [1] -0.022 | [2] -0.02 | [3] -0.056 | [4] -0.045 | entinostat 0.027 | vorinostat -0.039 | citarinostat 0.076 | silmitasertib -0.045 | [5] -0.028 | [6] 0.055 | entospletinib 0.024

ACTBL2 (UniProt Q562R1)
Sequence of UniProt Q562R1 (Q562R1 whole entry, looked up): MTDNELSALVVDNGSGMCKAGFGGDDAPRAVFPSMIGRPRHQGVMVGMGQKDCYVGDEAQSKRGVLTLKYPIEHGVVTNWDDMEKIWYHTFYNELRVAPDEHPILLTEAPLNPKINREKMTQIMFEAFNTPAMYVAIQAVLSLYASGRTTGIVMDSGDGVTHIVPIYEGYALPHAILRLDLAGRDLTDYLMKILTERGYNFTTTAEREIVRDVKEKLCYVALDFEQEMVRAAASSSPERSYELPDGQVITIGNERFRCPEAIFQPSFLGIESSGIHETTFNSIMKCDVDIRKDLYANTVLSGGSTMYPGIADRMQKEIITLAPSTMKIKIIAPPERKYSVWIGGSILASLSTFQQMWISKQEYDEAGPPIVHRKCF
inactive: [1] -0.205 | [2] 0.038 | [4] 0.239 | entinostat 0.103 | vorinostat 0.024 | citarinostat -0.585 | silmitasertib -0.129 | [5] -0.051 | [6] -0.1 | entospletinib 0.103
active: [3] 1.54

AP2M1 (UniProt Q96CW1)
active: [1] -0.293 | [5] -0.237
inactive: [2] 0.004 | [3] 0.012 | [4] -0.003 | entinostat -0.007 | vorinostat 0.06 | citarinostat -0.004 | silmitasertib 0.029 | [6] -0.209 | entospletinib 0.025

ACP1 (UniProt P24666)
inactive: [1] -0.079 | [2] -0.24 | [3] -0.002 | [4] -0.199 | entinostat 0.093 | vorinostat 0.01 | citarinostat 0.012 | silmitasertib 0.088 | [5] -0.074 | [6] -0.014 | entospletinib 0.102
